These results are taken from PubChem BioAssay (NCATS).

Records with an inconclusive call do not appear. The source made the active and inactive calls. Unless noted, calls come from the whole dose curve; as a rule, active = well fitted curve in the direction sought with a large enough effect; inconclusive = small, poorly fitted or top-dose-only effect, or another doubt; inactive = no such curve, though single readings can be large; an effect the other way counts as inactive or inconclusive.

Assay [1] deals with Thyrotropin receptor (Homo sapiens) (UniProt P16473). As to the kind of experiment: qHTS Assay for Antagonists of the Thyroid Stimulating Hormone Receptor (AID 488980). Note: series mostly up to about 58 µM; 0% is about no effect. Summed up:
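Cells expressing human TSHR (HEK293) are dispensed in HBSS/HEPES containing 70 uM RO 20-1724, compound is added, then TSH at EC80 (4 nM final). Antibody in lysis buffer follows, 30 minutes at room temperature before HTRF detection.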
(In general: In qHTS, concentration-response curves come from the screen itself.)

Assay [2] deals with D(1A) dopamine receptor (Homo sapiens) (UniProt P21728). The experiment in a line: HTS Assay for Allosteric Agonists of the Human D1 Dopamine Receptor: Primary Screen for Antagonists (AID 488983).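 Note: calcium flux response to an EC80 dopamine challenge measured with no-wash dye; nearly all actives have a fitted effect of over 65% in size.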 Note: potency is the fitted concentration of half-maximal effect. Summed up: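 Tetracycline-induced HEK293 T-REx cells expressing force-coupled D1 were plated overnight at 30 C, dye-loaded for calcium, and read kinetically. Compounds were pinned in, then an EC80 dopamine challenge followed after 180 s to reveal antagonism.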

The target of assay [3] is Thyrotropin-releasing hormone receptor (Homo sapiens) (UniProt P34981). As to the kind of experiment: qHTS for Small Molecule Agonists and Allosteric Enhancers of Human TRH Receptor: Validation Screen for Agonists (AID 493127;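 active = calcium activation more than 3 SD above the typical response in the agonist read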;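 note: intracellular calcium rise by fluo-8 fluorescence before TRH EC20 addition; 0% is about no effect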). Conditions: TRH receptor agonist cell assay; at 2 µM; stronger effect = higher value. The method, boiled down: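 TRHR-expressing cells were plated overnight in serum-containing medium, then loaded with fluo-8 calcium dye at room temperature for 30 min–1.5 h. After a 10 s baseline, compound was pin-transferred and calcium fluorescence (ex 480/em 530) read kinetically for agonist response.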

Assay [4] can be described thus: Nrf2 qHTS screen for inhibitors: Validation (AID 493153; active = well fitted inhibition curve with a large enough effect in the main read-out, with a control signal flat, not every such curve was filed as active). The note with it: Potency: luciferase luminescence; viability change: measured here: cytotoxicity max response. The method, boiled down: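 A549 cells carrying an ARE-driven firefly luciferase reporter, in 5% FBS OPTI-MEM, were treated with compounds in concentration-response for 18-24 h at 37°C. Viability was read by CellTiter-Fluor fluorescence, then Nrf2 activity by luciferase luminescence.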

Assay [5] concerns the target D(1A) dopamine receptor (Homo sapiens) (UniProt P21728). The experiment in a line: HTS Assay for Allosteric Agonists of the Human D1 Dopamine Receptor: Primary Screen for Potentiators (AID 488982). Note: 0% is about no effect. Summed up:
(§1)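 Tetracycline-induced HEK293 Trex D1 cells with forced coupling to calcium, loaded with no-wash calcium dye; kinetic fluorescence read 180 s after compound addition for agonism, then a further 180 s after an EC20 dopamine challenge for potentiation.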

Assay [6] is described as follows: Validation screen for small molecules that induce genotoxicity in human embryonic kidney (HEK293T) cells expressing luciferase-tagged ELG1 (AID 493106). Note: potency is the fitted concentration of half-maximal effect. The method, boiled down: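 HEK293T cells expressing luciferase-tagged ELG1 were exposed to compound or DMSO vehicle for 16 hr at 37 °C, 5% CO2. Genotoxic stress raises ELG1 levels, so increased luciferase signal after ONE-Glo addition and 30 min at room temperature marks hits.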

In assay [7] the target is ATPase family AAA domain-containing protein 5 (Homo sapiens) (UniProt Q96QE3). As to the kind of experiment: Validation screen for small molecules that inhibit ELG1-dependent DNA repair in human embryonic kidney (HEK293T) cells expressing luciferase-tagged ELG1 (AID 493107).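 Note: cells co-treated with the DNA-damaging agent 5-fluorouridine alongside compound; series mostly up to about 46 µM; % is set by controls: 0 for no effect and ±100 for the full control effect; inhibitors lower the ELG1-luciferase luminescence signal; nearly all actives have a fitted effect of over 70% in size.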 The method, boiled down: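 HEK293T cells expressing luciferase-tagged ELG1 were co-treated with 5-fluorouridine and compound or DMSO for 16 hr at 37 °C, 5% CO2. Luciferase activity was then read with ONE-Glo after 30 min at room temperature; suppressed signal indicates blocked ELG1 function.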

The target of assay [8] is D(1A) dopamine receptor (Homo sapiens) (UniProt P21728). The experiment in a line: HTS Assay for Allosteric Agonists of the Human D1 Dopamine Receptor: Primary Screen for Agonists (AID 488981). Note: 0% is about no effect. Summed up: as §1

ATPase family AAA domain-containing protein 5 (Homo sapiens), sequence (Q96QE3 whole entry, looked up, the tested form may be a part): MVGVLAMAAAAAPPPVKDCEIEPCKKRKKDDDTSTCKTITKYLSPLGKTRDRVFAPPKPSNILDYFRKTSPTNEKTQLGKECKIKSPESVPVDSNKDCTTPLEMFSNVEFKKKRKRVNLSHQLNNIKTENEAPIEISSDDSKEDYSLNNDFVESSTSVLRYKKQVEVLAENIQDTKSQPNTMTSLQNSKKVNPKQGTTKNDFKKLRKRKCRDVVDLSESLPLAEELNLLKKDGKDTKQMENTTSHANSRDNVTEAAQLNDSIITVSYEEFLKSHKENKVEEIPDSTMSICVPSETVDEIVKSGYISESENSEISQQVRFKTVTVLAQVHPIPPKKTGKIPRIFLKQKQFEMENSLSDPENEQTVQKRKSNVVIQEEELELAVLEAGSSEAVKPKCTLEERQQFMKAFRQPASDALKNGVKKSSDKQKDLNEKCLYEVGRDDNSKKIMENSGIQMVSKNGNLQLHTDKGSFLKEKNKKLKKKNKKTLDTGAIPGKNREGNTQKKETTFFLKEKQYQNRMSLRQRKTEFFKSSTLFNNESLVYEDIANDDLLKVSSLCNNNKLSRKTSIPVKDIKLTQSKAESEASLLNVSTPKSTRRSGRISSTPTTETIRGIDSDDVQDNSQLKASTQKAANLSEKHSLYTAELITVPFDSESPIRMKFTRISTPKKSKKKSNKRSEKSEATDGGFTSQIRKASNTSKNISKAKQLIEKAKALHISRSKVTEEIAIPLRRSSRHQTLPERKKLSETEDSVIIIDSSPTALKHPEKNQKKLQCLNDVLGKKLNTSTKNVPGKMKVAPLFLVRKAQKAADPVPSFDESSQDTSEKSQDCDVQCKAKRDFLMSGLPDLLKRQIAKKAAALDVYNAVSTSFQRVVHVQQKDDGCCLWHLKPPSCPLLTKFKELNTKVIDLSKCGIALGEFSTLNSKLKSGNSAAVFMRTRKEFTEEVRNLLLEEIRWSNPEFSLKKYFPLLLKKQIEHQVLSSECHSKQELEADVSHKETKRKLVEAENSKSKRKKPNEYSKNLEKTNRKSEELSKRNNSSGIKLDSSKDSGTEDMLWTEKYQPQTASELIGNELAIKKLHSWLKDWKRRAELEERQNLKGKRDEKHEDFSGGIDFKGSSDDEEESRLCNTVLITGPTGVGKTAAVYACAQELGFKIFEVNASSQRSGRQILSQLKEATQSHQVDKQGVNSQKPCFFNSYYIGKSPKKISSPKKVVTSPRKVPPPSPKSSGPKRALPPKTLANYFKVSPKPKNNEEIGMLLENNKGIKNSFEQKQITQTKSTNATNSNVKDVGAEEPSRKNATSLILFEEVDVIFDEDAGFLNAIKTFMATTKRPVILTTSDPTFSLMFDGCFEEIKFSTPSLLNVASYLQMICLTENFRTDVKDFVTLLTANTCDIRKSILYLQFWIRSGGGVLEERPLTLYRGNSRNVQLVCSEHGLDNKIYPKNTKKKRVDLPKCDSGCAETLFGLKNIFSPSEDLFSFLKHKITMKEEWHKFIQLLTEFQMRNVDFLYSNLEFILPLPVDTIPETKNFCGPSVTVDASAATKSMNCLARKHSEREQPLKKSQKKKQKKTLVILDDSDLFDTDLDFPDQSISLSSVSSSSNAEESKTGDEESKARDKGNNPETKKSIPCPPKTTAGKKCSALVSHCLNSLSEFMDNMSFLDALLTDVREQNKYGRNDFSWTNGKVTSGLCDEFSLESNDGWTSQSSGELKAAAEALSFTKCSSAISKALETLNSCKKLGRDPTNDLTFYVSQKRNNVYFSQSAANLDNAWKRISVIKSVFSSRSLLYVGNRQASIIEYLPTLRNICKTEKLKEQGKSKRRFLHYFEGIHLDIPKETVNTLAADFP
D(1A) dopamine receptor (Homo sapiens), sequence (P21728 whole entry, looked up): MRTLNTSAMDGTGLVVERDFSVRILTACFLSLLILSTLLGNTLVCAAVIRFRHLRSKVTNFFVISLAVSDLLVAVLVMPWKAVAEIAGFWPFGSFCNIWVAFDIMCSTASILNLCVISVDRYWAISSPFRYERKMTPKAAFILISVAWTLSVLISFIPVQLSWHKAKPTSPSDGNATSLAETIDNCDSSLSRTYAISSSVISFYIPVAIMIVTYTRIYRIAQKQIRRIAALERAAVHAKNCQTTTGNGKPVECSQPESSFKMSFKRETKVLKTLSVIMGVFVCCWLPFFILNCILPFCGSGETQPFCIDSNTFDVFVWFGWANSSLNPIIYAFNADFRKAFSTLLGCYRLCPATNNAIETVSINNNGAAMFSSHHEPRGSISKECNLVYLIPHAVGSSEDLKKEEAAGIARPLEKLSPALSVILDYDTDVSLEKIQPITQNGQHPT
Thyrotropin-releasing hormone receptor (Homo sapiens), sequence (P34981 whole entry, looked up): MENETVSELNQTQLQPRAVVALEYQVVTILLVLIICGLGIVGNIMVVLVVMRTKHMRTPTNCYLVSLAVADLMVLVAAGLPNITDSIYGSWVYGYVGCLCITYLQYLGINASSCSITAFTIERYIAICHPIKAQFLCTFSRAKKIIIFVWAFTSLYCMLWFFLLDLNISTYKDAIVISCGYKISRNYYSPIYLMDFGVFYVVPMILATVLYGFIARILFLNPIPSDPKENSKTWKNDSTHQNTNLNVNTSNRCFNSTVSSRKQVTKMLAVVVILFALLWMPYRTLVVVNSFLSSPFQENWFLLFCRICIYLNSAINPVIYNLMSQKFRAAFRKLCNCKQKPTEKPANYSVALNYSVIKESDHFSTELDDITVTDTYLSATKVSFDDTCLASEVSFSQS
Thyrotropin receptor (Homo sapiens), sequence (P16473 whole entry, looked up): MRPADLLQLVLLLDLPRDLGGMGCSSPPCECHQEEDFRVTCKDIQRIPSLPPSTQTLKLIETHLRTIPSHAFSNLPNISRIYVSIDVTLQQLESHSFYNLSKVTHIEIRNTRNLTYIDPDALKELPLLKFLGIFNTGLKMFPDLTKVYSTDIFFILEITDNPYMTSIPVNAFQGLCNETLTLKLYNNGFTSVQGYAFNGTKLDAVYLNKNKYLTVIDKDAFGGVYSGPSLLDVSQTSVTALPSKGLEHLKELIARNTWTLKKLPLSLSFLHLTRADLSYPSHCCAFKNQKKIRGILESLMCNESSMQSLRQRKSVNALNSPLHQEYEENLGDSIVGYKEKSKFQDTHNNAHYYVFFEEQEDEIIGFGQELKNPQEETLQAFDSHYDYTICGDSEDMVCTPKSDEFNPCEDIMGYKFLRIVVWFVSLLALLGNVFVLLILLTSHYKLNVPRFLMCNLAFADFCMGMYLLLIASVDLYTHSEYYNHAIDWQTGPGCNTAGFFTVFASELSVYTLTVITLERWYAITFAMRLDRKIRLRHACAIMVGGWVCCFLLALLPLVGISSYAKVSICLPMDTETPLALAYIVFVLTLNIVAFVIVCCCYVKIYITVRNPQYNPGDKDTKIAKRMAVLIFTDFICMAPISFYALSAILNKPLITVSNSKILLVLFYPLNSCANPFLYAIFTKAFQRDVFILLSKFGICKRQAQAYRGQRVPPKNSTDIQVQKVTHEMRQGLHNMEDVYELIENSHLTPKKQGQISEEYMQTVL

`CCCCCCCCCCCCCCCCCC(=O)NCC(COP(=O)([O-])OCC[N+](C)(C)C)OCC` (stereo not drawn): in assay [1], the molecule was called inactive. Further, the Potency in assay [2] is 12.6 µM (active). Besides, the activation in assay [3] was 2.19% (inactive). Besides, in assay [4], the Potency result was “inactive” and the viability change was 1.48%.
Turning to `O=C1O/C(=C/Br)CCC1c1cccc2ccccc12` (stereo not drawn), the molecule was called inactive in assay [1]. The Potency result in assay [5], in assay [2] and in assay [6] was “inactive” throughout. The activation in assay [3] was -3.56% (inactive).
Regarding `O=C(O)[C@@H]1C[C@H](C(=O)O)N1`, in assay [1], the molecule was classed as inactive. In addition, the Potency result in assay [5], in assay [2] and in assay [4] was “inactive” in each case. Moreover, in assay [3], the activation was -0.25% (inactive). Also, the viability change in assay [4] came to 12.1%.
With `CNCC[C@H](Oc1ccc(C(F)(F)F)cc1)c1ccccc1`, the outcome in assay [1] was inactive. Moreover, the Potency entry in assay [5], in assay [6] and in assay [4] was “inactive” throughout. Besides, in assay [3], the activation is 14.1% (inactive). Moreover, the viability change in assay [4] was 1.58%.
As for `CC(=O)SCC[N+](C)(C)C`, the call in assay [1] was inactive. Moreover, the Potency result in assay [5], in assay [2], in assay [6], in assay [7] and in assay [4] was “inactive” throughout. Further, in assay [3], the activation was 0.875% (inactive). Also, the viability change in assay [4] is -2.78%.
On to `O=C(Nc1cccc(C(=O)Nc2ccc(S(=O)(=O)O)c3cc(S(=O)(=O)O)cc(S(=O)(=O)O)c23)c1)Nc1cccc(C(=O)Nc2ccc(S(=O)(=O)O)c3cc(S(=O)(=O)O)cc(S(=O)(=O)O)c23)c1`, for which the outcome in assay [1] was inactive. Moreover, the Potency result in assay [8] and in assay [4] was “inactive” in each case. For the same molecule, the activation in assay [3] is 0.875% (inactive). The viability change in assay [4] is -3.71%.
For `CC(C)(C)c1ccc(S(=O)(=O)/C=C/C#N)cc1`, the result in assay [1] was inactive. The activation in assay [3] was 7.44% (inactive). Further, in assay [4], the Potency entry was “inactive” and the viability change was 4.47%.
Take `CC1(C)CCC=[N+]1[O-]`: the outcome in assay [1] was inactive. Further, the Potency entry in assay [5], in assay [2], in assay [6], in assay [7] and in assay [4] was “inactive” each time. Also, in assay [3], the activation is 1.19% (inactive). In addition, the viability change in assay [4] was -0.162%.
`CCCN(CC1CC1)c1nc(C)nc(Nc2c(Cl)cc(Cl)cc2Cl)c1Cl`: the molecule was called inactive in assay [1]. The Potency entry in assay [5], in assay [2], in assay [6], in assay [7] and in assay [4] was “inactive” throughout. Further, the activation in assay [3] is -7.44% (inactive). In assay [4], the viability change was 7.51%.
Regarding `Oc1ccc(C2CNCc3sccc32)cc1O` (stereo not drawn), the outcome in assay [1] was inactive. Besides, the Potency result in assay [5], in assay [6], in assay [7] and in assay [4] was “inactive” throughout. The Potency in assay [2] was 0.199 µM (active). In addition, the activation in assay [3] is 1.75% (inactive). Further, the viability change in assay [4] was -11.4%.
For `Fc1cccc(/C=N/N=C/c2cccc(F)c2)c1`, in assay [1], the molecule was called inactive. Further, the Potency result in assay [8] and in assay [4] was “inactive” in each case. In addition, the Potency in assay [6] is 23.1 µM (active). Besides, in assay [3], the activation is -7.56% (inactive). In addition, the viability change in assay [4] came to 1.98%.
For `CCCCN1CCC(n2c(=O)[nH]c3ccccc32)CC1`, in assay [1], the molecule was classed as inactive. The Potency result in assay [5], in assay [2], in assay [6], in assay [7] and in assay [4] was “inactive” each time. Also, the activation in assay [3] is 1% (inactive). Also, in assay [4], the viability change is -4.5%.
For `Cc1ccc(O)c(N=Nc2ccccc2)n1`, the call in assay [1] was inactive. The Potency entry in assay [5], in assay [2] and in assay [4] was “inactive” throughout. Further, the activation in assay [3] was 0.875% (inactive). For the same molecule, the viability change in assay [4] came to 0.002%.
Regarding `C=C/C(C)=C/[C@@]1(C)SC(=O)C(C)=C1O`, the outcome in assay [1] was inactive. In addition, in assay [3], the activation is 0.875% (inactive).
For `C[N+](C)(CCCCCC[N+](C)(C)CCCN1C(=O)c2cccc3cccc(c23)C1=O)CCCN1C(=O)c2cccc3cccc(c23)C1=O`, the result in assay [1] was inactive. The Potency entry in assay [5], in assay [2], in assay [6], in assay [7] and in assay [4] was “inactive” throughout. For the same molecule, the activation in assay [3] was -0.188% (inactive). In addition, the viability change in assay [4] was -2.29%.
